The campaign covered roughly 5,500 compounds. About 2,000 (36%) were called active. Inconclusive results (about 18%) are left out. No stated cut-off is given here; in the data, active means normalized growth mostly below about 0.91 (no sharp cut-off); inconclusive means no clear call, values can overlap the other calls; inactive means mostly above about 0.92. Some of the results follow.
Test: chemical genetic growth profiling, strain panel (AID 1159580);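 further: tested at 20 µM; growth read once vehicle control cultures reached saturation at 30 °C; 1 = growth at the plate median or of vehicle wells; lower values mean less growth of the strain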
Conditions: growth OD

Measured: normalized growth

O=C(O)COc1ccc(Cl)cc1Cl
inactive: S. cerevisiae deletion strains, locus YJR043C, strain POL32, hits give low values 1.02 | S. cerevisiae deletion strains, locus YJR075W, strain HOC1, hits give low values 1.02 | S. cerevisiae deletion strains, locus YKL009W, strain mrt4, hits give low values 1.04 | S. cerevisiae deletion strains, locus YKL068W, hits give low values 1.01 | S. cerevisiae deletion strains, locus YKL085W, strain MDH1 (second series), hits give low values 1.01 | S. cerevisiae deletion strains, locus YKL085W, strain MDH1, hits give low values 1.01 | S. cerevisiae deletion strains, locus YKL160W, strain elf1, hits give low values 0.996 | S. cerevisiae deletion strains, locus YKL190W, strain CNB1, hits give low values 1.02 | S. cerevisiae deletion strains, locus YKR001C, strain vps1, hits give low values 1.04 | S. cerevisiae deletion strains, locus YKR026C, strain gcn3, hits give low values 0.988 | S. cerevisiae deletion strains, locus YKR091W, strain srl3, hits give low values 0.999 | S. cerevisiae deletion strains, locus YLL001W, strain dnm1, hits give low values 1 | S. cerevisiae deletion strains, locus YLL026W, hits give low values 0.988 | S. cerevisiae deletion strains, locus YLL041C, strain sdh2, hits give low values 0.995 | S. cerevisiae deletion strains, locus YLR027C, strain aat2, hits give low values 0.993 | S. cerevisiae deletion strains, locus YLR039C, strain RIC1, hits give low values 1.04 | S. cerevisiae deletion strains, locus YLR058C, strain SHM2, hits give low values 1.01 | S. cerevisiae deletion strains, locus YLR102C, strain apc9, hits give low values 1.03 | S. cerevisiae deletion strains, locus YLR221C, strain rsa3, hits give low values 0.989 | S. cerevisiae deletion strains, locus YLR258W, strain gsy2, hits give low values 0.994 | S. cerevisiae deletion strains, locus YLR262C, strain YPT6 (second series), hits give low values 0.996 | S. cerevisiae deletion strains, locus YLR262C, strain YPT6, hits give low values 1.08 | S. cerevisiae deletion strains, locus YLR268W, strain sec22, hits give low values 1.02 | S. cerevisiae deletion strains, locus YLR320W, strain mms22, hits give low values 0.991 | S. cerevisiae deletion strains, locus YLR330W, strain CHS5, hits give low values 1.01 | S. cerevisiae deletion strains, locus YLR342W, strain FKS1 (second series), hits give low values 1.03 | S. cerevisiae deletion strains, locus YLR342W, strain FKS1, hits give low values 1 | S. cerevisiae deletion strains, locus YLR357W, strain rsc2, hits give low values 0.989 | S. cerevisiae deletion strains, locus YLR370C, strain arc18, hits give low values 0.994 | S. cerevisiae deletion strains, locus YLR371W, strain rom2, hits give low values 1.03 | S. cerevisiae deletion strains, locus YLR384C, strain iki3, hits give low values 0.997 | S. cerevisiae deletion strains, locus YLR418C, strain cdc73, hits give low values 1.06 | S. cerevisiae deletion strains, locus YML016C, strain PPZ1, hits give low values 1.01 | S. cerevisiae deletion strains, locus YML032C, strain rad52, hits give low values 1.04 | S. cerevisiae deletion strains, locus YML120C, strain ndi1, hits give low values 0.989 | S. cerevisiae deletion strains, locus YML124C, strain tub3, hits give low values 1.02 | S. cerevisiae deletion strains, locus YMR058W, strain fet3, hits give low values 0.999 | S. cerevisiae deletion strains, locus YMR078C, strain ctf18, hits give low values 1.02 | S. cerevisiae deletion strains, locus YMR125W, strain sto1, hits give low values 0.993 | S. cerevisiae deletion strains, locus YMR129W, hits give low values 0.996 | S. cerevisiae deletion strains, locus YMR205C, strain PFK2, hits give low values 0.984 | S. cerevisiae deletion strains, locus YMR223W, strain ubp8, hits give low values 1.03 | S. cerevisiae deletion strains, locus YMR231W, strain pep5, hits give low values 0.992 | S. cerevisiae deletion strains, locus YMR263W, strain SAP30, hits give low values 1.01 | S. cerevisiae deletion strains, locus YMR307W, strain GAS1, hits give low values 1.04 | S. cerevisiae deletion strains, locus YNL067W, strain RPL9B, hits give low values 1.02 | S. cerevisiae deletion strains, locus YNL071W, strain lat1, hits give low values 1.01 | S. cerevisiae deletion strains, locus YNL128W, strain TEP1, hits give low values 1.02 | S. cerevisiae deletion strains, locus YNL153C, strain GIM3, hits give low values 0.993 | S. cerevisiae deletion strains, locus YNL209W, strain ssb2, hits give low values 1 | S. cerevisiae deletion strains, locus YNL233W, strain BNI4, hits give low values 1.03 | S. cerevisiae deletion strains, locus YNL248C, strain rpa49, hits give low values 0.989 | S. cerevisiae deletion strains, locus YNL250W, strain rad50, hits give low values 1.02 | S. cerevisiae deletion strains, locus YNL271C, strain bni1, hits give low values 1.02 | S. cerevisiae deletion strains, locus YNL298W, strain CLA4, hits give low values 1.04 | S. cerevisiae deletion strains, locus YNL307C, strain MCK1, hits give low values 1.03 | S. cerevisiae deletion strains, locus YNL322C, strain KRE1 (second series), hits give low values 0.994 | S. cerevisiae deletion strains, locus YNL322C, strain KRE1, hits give low values 1.01 | S. cerevisiae deletion strains, locus YNR049C, strain mso1, hits give low values 0.993 | S. cerevisiae deletion strains, locus YNR052C, strain pop2, hits give low values 1.03 | S. cerevisiae deletion strains, locus YOL006C, strain TOP1, hits give low values 1.08 | S. cerevisiae deletion strains, locus YOL012C, strain htz1 1.3 | S. cerevisiae deletion strains, locus YOL147C, strain pex11, hits give low values 1.02 | S. cerevisiae deletion strains, locus YOR001W, strain rrp6, hits give low values 0.993 | S. cerevisiae deletion strains, locus YOR061W, strain CKA2, hits give low values 1.01 | S. cerevisiae deletion strains, locus YOR069W, strain VPS5, hits give low values 1.01 | S. cerevisiae deletion strains, locus YOR070C, strain gyp1, hits give low values 1 | S. cerevisiae deletion strains, locus YOR080W, strain dia2, hits give low values 0.996 | S. cerevisiae deletion strains, locus YOR083W, strain WHI5, hits give low values 0.998 | S. cerevisiae deletion strains, locus YOR106W, strain vam3, hits give low values 0.994 | S. cerevisiae deletion strains, locus YOR136W, strain idh2, hits give low values 1.02 | S. cerevisiae deletion strains, locus YOR144C, strain elg1, hits give low values 1.02 | S. cerevisiae deletion strains, locus YOR184W, strain ser1, hits give low values 1.03 | S. cerevisiae deletion strains, locus YOR265W, strain rbl2, hits give low values 0.992 | S. cerevisiae deletion strains, locus YOR270C, strain vph1, hits give low values 1.01 | S. cerevisiae deletion strains, locus YOR290C, strain snf2, hits give low values 1 | S. cerevisiae deletion strains, locus YOR316C, strain cot1, hits give low values 1.03 | S. cerevisiae deletion strains, locus YPL051W, strain arl3, hits give low values 0.993 | S. cerevisiae deletion strains, locus YPL055C, strain LGE1, hits give low values 1.03 | S. cerevisiae deletion strains, locus YPL078C, strain atp4, hits give low values 0.999 | S. cerevisiae deletion strains, locus YPL106C, strain sse1, hits give low values 0.983 | S. cerevisiae deletion strains, locus YPL240C, strain hsp82, hits give low values 0.993 | S. cerevisiae deletion strains, locus YPL241C, strain CIN2, hits give low values 1.01 | S. cerevisiae deletion strains, locus YPR119W, strain clb2, hits give low values 1.01 | S. cerevisiae deletion strains, locus YPR141C, strain kar3, hits give low values 1.03 | S. cerevisiae deletion strains, locus YPR163C, strain tif3, hits give low values 1.02 | S. cerevisiae deletion strains, locus YPR167C, strain met16, hits give low values 1.03 | S. cerevisiae deletion strains, strain wtn01, hits give low values 1.02 | S. cerevisiae strains, strain wild type, hits give low values 1.01

Source: PubChem BioAssay AID1159580 (chemical genetic matrix, 2015)
